Records with an inconclusive call do not appear. Calls of active or inactive are those of the source. Unless noted, the call rests on the fitted dose curve; in most records, active means well fitted curve in the direction sought with a large enough effect in the repeat runs; inconclusive means weak or mixed curves; inactive means no such curve, though single readings can be large; an effect the other way counts as inactive or inconclusive.
Assays:
[1] = qHTS assay to identify small molecule antagonists of the sonic hedgehog signaling (Shh) pathway (AID 1259369; calls by dose curve; further: nearly all actives have a fitted effect of over 45% in size)
How it was run: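 Stable Gli1-Luc reporter NIH/3T3 clone; quantitative HTS in stimulated mode with conditioned medium. Luminescence measured after 24hr compound treatment at 37 C.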

[2] = qHTS assay to identify small molecule agonists of the androgen receptor (AR) signaling pathway in the presence of an antagonist - cell viability counter screen (AID 1259379);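 further: MDA-kb2 human breast cancer cells carrying an MMTV luciferase reporter; series mostly up to about 92 µM; nearly all actives have a fitted effect of over 25% in size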
How it was run: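 Nilutamide-containing (3.0uM final) MDA-kb2 cultures, 3,000 cells/well, were treated with compounds across 15 concentrations. After 16 hr at 37C with no CO2, cell viability was determined by CellTiter-Fluor fluorescence in the luciferase assay wells.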

[3] = qHTS assay to identify small molecule antagonists of the estrogen receptor beta (ER-beta) signaling pathway - cell viability counter screen (AID 1259382);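 further: HEK293T cells carrying ER-beta-UAS-bla reporter stimulated with estradiol; series mostly up to about 92 µM; nearly all actives have a fitted effect of over 55% in size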
How it was run: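 Viability is scored by CellTiter-Glo luminescence (30 min, room temperature) in ER-beta-UAS-bla HEK293T wells already read for reporter fluorescence. Compound exposure lasts 16 hr at 37C alongside 1nM 17-beta-estradiol in charcoal-stripped serum medium.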

[4] = target: Estrogen receptor (Homo sapiens) (UniProt P03372); assay: qHTS assay to identify small molecule agonists of the estrogen receptor alpha (ER-alpha) signaling pathway in the presence of an antagonist (AID 1259383; calls by dose curve; further: top concentration of the series differs between compounds; nearly all actives have a fitted effect of over 15% in size)
Sequence of Estrogen receptor (Homo sapiens) (P03372 whole entry, looked up): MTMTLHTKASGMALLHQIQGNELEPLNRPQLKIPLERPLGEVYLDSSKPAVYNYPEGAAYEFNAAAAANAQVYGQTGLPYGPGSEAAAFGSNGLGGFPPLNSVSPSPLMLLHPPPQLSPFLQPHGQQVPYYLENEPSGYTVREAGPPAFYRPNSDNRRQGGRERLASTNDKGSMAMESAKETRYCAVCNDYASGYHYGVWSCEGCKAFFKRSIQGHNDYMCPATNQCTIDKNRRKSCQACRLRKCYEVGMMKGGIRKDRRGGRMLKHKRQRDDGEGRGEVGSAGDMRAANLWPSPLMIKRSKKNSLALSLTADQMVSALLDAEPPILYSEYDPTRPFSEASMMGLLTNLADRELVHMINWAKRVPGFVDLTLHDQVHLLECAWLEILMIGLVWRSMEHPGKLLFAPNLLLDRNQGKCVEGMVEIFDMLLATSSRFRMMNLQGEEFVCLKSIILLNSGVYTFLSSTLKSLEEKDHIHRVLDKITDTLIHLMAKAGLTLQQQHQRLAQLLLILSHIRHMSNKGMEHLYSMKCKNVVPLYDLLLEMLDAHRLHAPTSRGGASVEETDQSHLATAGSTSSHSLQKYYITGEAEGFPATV
How it was run: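 Readout was ERE-driven luciferase luminescence in VM7Luc4E2 cells, which express full-length ER-alpha endogenously. Compounds were tested at 15 concentrations for 22hr alongside 10.0nM ICI-182,780 (final concentration).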

[5] = qHTS assay to identify small molecule agonists or antagonists of the thyroid stimulating hormone receptor (TSHR) signaling pathway - wild type cell line counter screen (AID 1259384; calls by dose curve)
How it was run: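 Counter screen in untransfected Hek293: compounds (15-point titration, triplicate) plus phosphodiesterase inhibitor Ro20-1724 added after 18 h plating; 30 min RT. Intracellular cAMP via competitive d2/cryptate immunoassay, 1 h incubation.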

[6] = target: Thyrotropin receptor (Homo sapiens) (UniProt P16473); assay: qHTS assay to identify small molecule antagonists of the thyroid stimulating hormone receptor (TSHR) signaling pathway (AID 1259385; calls by dose curve; further: nearly all actives have a fitted effect of over 20% in size)
Sequence of Thyrotropin receptor (Homo sapiens) (P16473 whole entry, looked up): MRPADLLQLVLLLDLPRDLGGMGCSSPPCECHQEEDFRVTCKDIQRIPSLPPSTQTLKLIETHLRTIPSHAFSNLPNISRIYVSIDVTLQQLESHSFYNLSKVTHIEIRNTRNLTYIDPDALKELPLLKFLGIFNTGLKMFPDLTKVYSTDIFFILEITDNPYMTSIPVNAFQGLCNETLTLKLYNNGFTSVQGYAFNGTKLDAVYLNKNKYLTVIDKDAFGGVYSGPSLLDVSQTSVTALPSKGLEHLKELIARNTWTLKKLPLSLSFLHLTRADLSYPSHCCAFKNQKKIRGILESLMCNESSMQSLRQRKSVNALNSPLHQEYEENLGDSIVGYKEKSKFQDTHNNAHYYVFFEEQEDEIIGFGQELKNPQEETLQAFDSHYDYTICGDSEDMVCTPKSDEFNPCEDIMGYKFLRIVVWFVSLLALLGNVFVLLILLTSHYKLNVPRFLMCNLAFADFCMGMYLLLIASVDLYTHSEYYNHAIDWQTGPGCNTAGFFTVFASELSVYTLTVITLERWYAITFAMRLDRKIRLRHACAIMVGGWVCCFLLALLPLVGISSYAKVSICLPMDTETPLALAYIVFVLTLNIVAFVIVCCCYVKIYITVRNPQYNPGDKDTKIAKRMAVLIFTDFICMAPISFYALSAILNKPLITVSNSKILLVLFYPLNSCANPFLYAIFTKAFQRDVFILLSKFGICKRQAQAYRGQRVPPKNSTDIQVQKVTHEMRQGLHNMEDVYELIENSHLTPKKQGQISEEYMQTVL
How it was run: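 Antagonist mode: compound-treated TSHR-expressing HEK293 cells were stimulated with 1.5 ng/mL TSH (final) in presence of Ro20-1724 for 30 min at RT. HTRF cAMP detection after 1 h; each compound tested at 15 concentrations, triplicate.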

[7] = qHTS assay to identify small molecule agonists of the estrogen receptor alpha (ER-alpha) signaling pathway in the presence of an antagonist - cell viability counter screen (AID 1259386);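 further: series mostly up to about 92 µM; cells exposed to compounds for 22 h at 37 °C before the viability read; nearly all actives have a fitted effect of over 30% in size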
How it was run: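 In this counter screen, compound effects on VM7Luc4E2 viability were tested in the presence of the antagonist ICI-182,780 at 10.0nM final. Compounds were dosed at 15 concentrations, exposure lasted 22hr, and the CellTiter-Fluor signal was read.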

[8] = target: Progesterone receptor (Homo sapiens) (UniProt P06401); assay: qHTS assay to identify small molecule agonists of the progesterone receptor (PR) signaling pathway (AID 1346784; calls by dose curve; further: nearly all actives have a fitted effect of over 30% in size)
Sequence of Progesterone receptor (Homo sapiens) (P06401 whole entry, looked up): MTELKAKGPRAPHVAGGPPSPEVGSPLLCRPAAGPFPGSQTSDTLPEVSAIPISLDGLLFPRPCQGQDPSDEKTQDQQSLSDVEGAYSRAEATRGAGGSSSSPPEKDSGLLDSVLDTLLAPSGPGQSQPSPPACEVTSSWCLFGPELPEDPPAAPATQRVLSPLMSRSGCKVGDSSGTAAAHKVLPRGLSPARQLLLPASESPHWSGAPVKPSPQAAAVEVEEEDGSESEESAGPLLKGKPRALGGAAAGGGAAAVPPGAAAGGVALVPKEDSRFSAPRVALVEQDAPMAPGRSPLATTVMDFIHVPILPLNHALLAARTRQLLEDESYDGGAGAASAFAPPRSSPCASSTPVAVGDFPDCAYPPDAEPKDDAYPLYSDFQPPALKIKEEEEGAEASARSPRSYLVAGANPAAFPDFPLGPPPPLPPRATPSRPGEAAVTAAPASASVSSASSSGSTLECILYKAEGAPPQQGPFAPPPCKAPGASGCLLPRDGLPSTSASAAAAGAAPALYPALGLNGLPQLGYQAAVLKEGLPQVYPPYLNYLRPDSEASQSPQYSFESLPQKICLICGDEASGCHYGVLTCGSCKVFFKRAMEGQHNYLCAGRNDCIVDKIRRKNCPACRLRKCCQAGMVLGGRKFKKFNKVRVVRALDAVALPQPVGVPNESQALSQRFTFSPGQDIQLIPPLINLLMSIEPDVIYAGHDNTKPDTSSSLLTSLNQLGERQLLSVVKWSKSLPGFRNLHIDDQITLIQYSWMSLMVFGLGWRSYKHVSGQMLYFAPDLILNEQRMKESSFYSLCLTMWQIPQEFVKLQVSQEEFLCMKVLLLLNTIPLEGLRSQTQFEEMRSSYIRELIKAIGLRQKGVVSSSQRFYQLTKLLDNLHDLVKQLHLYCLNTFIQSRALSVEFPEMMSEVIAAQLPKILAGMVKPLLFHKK
How it was run: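 Fluorescence from LiveBLAzer B/G FRET substrate cleavage (2 hr, RT) reported PR activation in PR-UAS-bla HEK 293T cells treated 16 hr at 37C/5% CO2 with compounds; medium contained 2% charcoal-stripped FBS.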

[9] = target: Progesterone receptor (Homo sapiens) (UniProt P06401); assay: qHTS assay to identify small molecule antagonists of the progesterone receptor (PR) signaling pathway (AID 1346795; active means well fitted inhibition curve with a large enough effect in the signal ratio in the repeat runs, not every such curve was filed as active; the % refers to the signal ratio)
How it was run: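 Fluorescence intensity measured 2 hr after adding beta-lactamase FRET substrate to PR-UAS-bla HEK293T cells that had been co-treated 16 hr with compound and 1 nM R5020 (final concentration) in 2% charcoal-stripped FBS.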

[10] = qHTS assay to identify small molecule antagonists of the progesterone receptor (PR) signaling pathway - cell viability counter screen (AID 1346798); further: series mostly up to about 92 µM; nearly all actives have a fitted effect of over 50% in size
How it was run: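 CellTiter-Glo luminescence; PR-UAS-bla HEK293T, 3,000 cells/well; compound + R5020, 16 hr, 37C/5% CO2; 30 min RT before read.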

[11] = qHTS assay to identify small molecule agonists of the TGF-beta/Smad signaling pathway - cell viability counter screen (AID 1346829); further: top concentration of the series differs between compounds; nearly all actives have a fitted effect of over 45% in size
How it was run: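 Compound-treated SBE-bla HEK 293T cells (5 hr, 37 C) were assessed for viability with CellTiter-Glo in parallel with the reporter read.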

[12] = qHTS assay to identify small molecule agonists of the TGF-beta/Smad signaling pathway (AID 1346859; active means well fitted activation curve with a large enough effect in the signal ratio in the repeat runs, not every such curve was filed as active; the % refers to the signal ratio; further: series mostly up to about 77 µM)
How it was run: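 After overnight seeding, SBE-bla HEK 293T cells are dosed with compounds in DMSO and kept 5 hr at 37 C, 5% CO2. LiveBLAzer-type FRET substrate is then applied for 2 hr at room temperature.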

[13] = target: Thyrotropin-releasing hormone receptor (Homo sapiens) (UniProt P34981); assay: qHTS assay to identify small molecule antagonists of the thyrotropin-releasing hormone receptor (TRHR) signaling pathway (AID 1346877; active means well fitted inhibition curve with a large enough effect in the repeat runs, not every such curve was filed as active; further: series mostly up to about 51 µM)
Sequence of Thyrotropin-releasing hormone receptor (Homo sapiens) (P34981 whole entry, looked up): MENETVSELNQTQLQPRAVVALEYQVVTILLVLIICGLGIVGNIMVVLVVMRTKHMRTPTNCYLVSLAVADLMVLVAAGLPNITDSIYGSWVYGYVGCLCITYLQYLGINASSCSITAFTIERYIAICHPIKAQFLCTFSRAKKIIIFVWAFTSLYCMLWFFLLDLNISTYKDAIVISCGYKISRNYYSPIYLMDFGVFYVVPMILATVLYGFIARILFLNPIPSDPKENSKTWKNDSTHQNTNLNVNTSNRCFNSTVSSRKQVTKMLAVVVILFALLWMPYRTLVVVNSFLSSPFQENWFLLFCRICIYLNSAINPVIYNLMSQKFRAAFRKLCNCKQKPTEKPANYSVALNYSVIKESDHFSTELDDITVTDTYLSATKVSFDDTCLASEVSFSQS
How it was run: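 Kinetic fluorescence (3 min, 1 s resolution) following stimulation with TRH at 1 nM final; HEK293 cells bearing human TRHR; 5 min compound preincubation at RT; concentration-response over 15 points, triplicates.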

[14] = target: Thyrotropin-releasing hormone receptor (Homo sapiens) (UniProt P34981); assay: qHTS assay to identify small molecule agonists of the thyrotropin-releasing hormone receptor (TRHR) signaling pathway (AID 1346891; calls by dose curve;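 further: HEK293 cells expressing TRHR with calcium dye readout; series mostly up to about 58 µM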)
How it was run: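 Compounds were tested as agonists at 15 concentrations, in triplicate, on TRHR-Hek293 cells; calcium-sensitive dye fluorescence was recorded for 3 min following addition.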

[15] = Human pregnane X receptor (PXR) small molecule agonists, qHTS cell viability counter screen (AID 1346977); further: nearly all actives have a fitted effect of over 50% in size
How it was run: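 Viability counter screen: CellTiter-Fluor signal in PXR-Luc HepG2 cells, 24hr compound exposure, 37C, 5% CO2.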

[16] = qHTS assay to identify small molecule agonists of the progesterone receptor (PR) signaling pathway - cell viability counter screen (AID 1346799; calls by dose curve; further: nearly all actives have a fitted effect of over 45% in size)
How it was run: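 In parallel with the beta-lactamase readout, cytotoxicity toward PR-UAS-bla HEK293T cells was measured by CellTiter-Glo luminescence following 16 hr compound incubation in 2% charcoal-stripped FBS medium.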

[17] = target: Estrogen receptor beta (Homo sapiens) (UniProt Q92731); assay: qHTS assay to identify small molecule agonists of the estrogen receptor beta (ER-beta) signaling pathway (AID 1259377; active means well fitted activation curve with a large enough effect in the signal ratio in the repeat runs, not every such curve was filed as active; the % refers to the signal ratio)
Sequence of Estrogen receptor beta (Homo sapiens) (Q92731 whole entry, looked up): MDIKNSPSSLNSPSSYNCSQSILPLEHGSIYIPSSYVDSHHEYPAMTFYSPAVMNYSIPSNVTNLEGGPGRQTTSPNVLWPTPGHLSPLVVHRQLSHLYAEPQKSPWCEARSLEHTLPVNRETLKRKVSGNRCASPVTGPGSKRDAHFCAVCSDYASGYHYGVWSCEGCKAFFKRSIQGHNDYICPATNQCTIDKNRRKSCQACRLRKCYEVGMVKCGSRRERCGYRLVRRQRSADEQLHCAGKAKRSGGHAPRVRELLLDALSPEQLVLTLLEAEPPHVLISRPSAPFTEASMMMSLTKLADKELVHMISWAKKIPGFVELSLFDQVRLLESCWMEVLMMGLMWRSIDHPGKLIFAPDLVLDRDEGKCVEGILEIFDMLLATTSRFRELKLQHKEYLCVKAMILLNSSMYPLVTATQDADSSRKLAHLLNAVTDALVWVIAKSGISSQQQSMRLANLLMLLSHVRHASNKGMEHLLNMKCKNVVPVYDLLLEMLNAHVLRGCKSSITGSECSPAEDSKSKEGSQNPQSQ
How it was run: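 qHTS in ER-beta-UAS-bla HEK293T cells: 6 hr settling, then 16 hr compound at 37C, then LiveBLAzer substrate 2 h at RT before fluorescence reading.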

[18] = target: Estrogen receptor beta (Homo sapiens) (UniProt Q92731); assay: qHTS assay to identify small molecule antagonists of the estrogen receptor beta (ER-beta) signaling pathway (AID 1259378; active means well fitted inhibition curve with a large enough effect in the signal ratio in the repeat runs, not every such curve was filed as active; the % refers to the signal ratio)
How it was run: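 Antagonist mode: compounds added to beta-lactamase reporter HEK293T ER-beta-UAS cells stimulated with E2 (1nM final), 16 hr at 37C. LiveBLAzer B/G FRET substrate, 2 hours room temperature, fluorescence read-out.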

[19] = qHTS assay to identify small molecule antagonists of the TGF-beta/Smad signaling pathway - cell viability counter screen (AID 1346824); further: nearly all actives have a fitted effect of over 50% in size
How it was run: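 Cytotoxicity counter-screen run in the same wells as the beta-lactamase Smad reporter read: CellTiter-Glo luminescence after 30 min at room temperature. HEK 293T SBE-bla cells had 5 hr compound exposure at 37 C with TGF-beta1 (0.25 ng/mL stock).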

[20] = qHTS assay to identify small molecule agonists of the estrogen receptor beta (ER-beta) signaling pathway - cell viability counter screen (AID 1259380); further: nearly all actives have a fitted effect of over 30% in size
How it was run: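 Steps: plate ER-beta-UAS-bla HEK293T cells, rest 6 hr; add compounds in DMSO; incubate 16 hr at 37C, 5% CO2; add FRET substrate 2 hr; add CellTiter-Glo, wait 30 min at room temperature; read luminescence.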

Measured: Potency

C=COCC1CCC(CO)CC1 (centres undefined)
not listed: [16] | [17] | [18] | [19] | [20]
inactive: all other assays above

CCCCNC(=O)NCCCC
not listed: [8] | [13] | [17] | [18] | [19] | [20]
inactive: all other assays above

O=c1n(CCO)c(=O)n(CCO)c(=O)n1CCO
not listed: [1] | [10] | [12] | [13] | [20]
inactive: all other assays above

Oc1ccc(C2CNCCc3c2cc(O)c(O)c3Cl)cc1 (centres undefined)
not listed: [1] | [4] | [13] | [14] | [17] | [19]
inactive: all other assays above

Nc1nc2c(ncn2COC(CO)CO)c(=O)[nH]1
not listed: [1] | [11] | [12] | [16] | [17] | [18] | [20]
inactive: all other assays above

Cc1cc2c(cc1S(N)(=O)=O)S(=O)(=O)CCC2
not listed: [1] | [5] | [17] | [19] | [20]
inactive: all other assays above

CCO[Si](CCC1CCC2OC2C1)(OCC)OCC (centres undefined)
not listed: [1] | [5] | [11] | [16] | [17] | [18]
inactive: all other assays above

Cn1cc(S(C)=O)c(=O)c2ccc(F)cc21 (centres undefined)
not listed: [1] | [17] | [18]
inactive: all other assays above

CC(=O)CC(C)C
not listed: [1] | [4] | [5] | [13] | [14] | [17]
inactive: all other assays above

N#Cc1ccc(C2CCCc3cncn32)cc1 (centres undefined)
not listed: [1] | [6] | [12] | [17] | [18]
inactive: all other assays above

Cc1[nH]c(=O)c(C#N)cc1-c1ccc2nccn2c1
not listed: [1] | [4] | [10] | [17] | [18] | [20]
inactive: all other assays above

O=S(O)CO
not listed: [1] | [17]
inactive: all other assays above

CC(=O)N(CC(O)CO)c1c(I)c(C(=O)NCCO)c(I)c(C(=O)NCC(O)CO)c1I (centres undefined)
not listed: [1] | [4] | [17] | [18] | [19]
inactive: all other assays above

O=C(c1ccccc1)C1CCCCC1
not listed: [1] | [16] | [17] | [18]
inactive: all other assays above

CCCCCCCCCCCCCCCCC
not listed: [1] | [10] | [11] | [16] | [17] | [18]
inactive: all other assays above

CN1N=C(C(N)=O)CCC1=O
not listed: [1] | [11] | [12] | [13] | [14] | [16] | [17] | [18]
inactive: all other assays above

CC(C)(O)C#CC(C)(C)O
not listed: [1] | [11] | [13] | [17] | [18] | [19]
inactive: all other assays above

COc1cc(C(=O)N2CCCCCCC2)cc(OC)c1OC
not listed: [1] | [5] | [12] | [18] | [20]
inactive: all other assays above
